In PubChem BioAssay AID1619 (SRMLSC, 2009):
In all, about 220,000 compounds went through this assay and about 830 (0.38%) were called active.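 Rule for the calls: active = compound inhibiting the enzyme by more than half at any dose during confirmatory dose-response retesting; inconclusive = strong single-dose inhibitors picked by rank but not retested; inactive = the rest.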 The list is a sample of the results. Entries with a potency or affinity are not part of this list.

target: Leucine aminopeptidase (Plasmodium falciparum (isolate 3D7)) (UniProt Q8IL11); assay: P. falciparum M17LAP inhibitors, primary screen, biochemical, fluorogenic H-Leu-NHMec substrate, 1536-well (AID 1619); conditions: recombinant M17LAP, H-Leu-NHMec fluorogenic kinetic assay; at 30 µM; stronger effect = higher value;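 note: plate controls were full reaction with DMSO carrier for no effect and no enzyme background for full effect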
Sequence (Q8IL11 whole entry, looked up): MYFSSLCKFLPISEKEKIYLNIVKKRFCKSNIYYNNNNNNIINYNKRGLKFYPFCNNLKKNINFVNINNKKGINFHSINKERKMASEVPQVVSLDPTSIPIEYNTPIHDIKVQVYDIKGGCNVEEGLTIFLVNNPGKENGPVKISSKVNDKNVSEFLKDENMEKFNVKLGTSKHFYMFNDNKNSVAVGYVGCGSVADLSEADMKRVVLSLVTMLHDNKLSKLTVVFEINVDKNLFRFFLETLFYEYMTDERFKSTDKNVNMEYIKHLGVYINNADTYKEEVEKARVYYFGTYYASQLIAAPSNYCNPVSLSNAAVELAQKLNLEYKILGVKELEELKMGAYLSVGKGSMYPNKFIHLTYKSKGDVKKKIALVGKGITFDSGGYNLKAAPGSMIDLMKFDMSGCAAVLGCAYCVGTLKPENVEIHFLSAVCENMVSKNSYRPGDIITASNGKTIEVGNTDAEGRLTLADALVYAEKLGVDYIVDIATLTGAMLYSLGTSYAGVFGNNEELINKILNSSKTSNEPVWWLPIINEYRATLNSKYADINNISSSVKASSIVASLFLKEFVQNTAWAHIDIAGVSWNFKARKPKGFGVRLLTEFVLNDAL

inhibition, inactive:
Cc1nc2ccccc2n1C(=O)c1ccccc1[N+](=O)[O-] 7.68%
CCn1c(SCC(=O)Nc2cccc(C)n2)nnc1-c1ccco1 4.98%
Cc1ccccc1S(=O)(=O)Nc1nc2ccccc2nc1N1CCOCC1 16.6%
CC1=C(C(N)=O)C(c2ccccc2)n2nc(-c3cccs3)nc2N1 (stereo not drawn) -4.69%
O=C(CSc1nnc(CNc2cccc(C(F)(F)F)c2)n1Cc1ccco1)NCc1ccco1 7.9%
Cc1cc(NC(=O)CSc2nnc(CNc3cccc(C(F)(F)F)c3)n2Cc2ccco2)no1 7.47%
COc1ccc(NC(=O)CN(c2ccccc2)S(=O)(=O)N(C)C)cc1Cl -2.44%
COc1ccccc1-c1nnc(SCC(=O)N2CCOCC2)o1 -5.18%
Cc1ccc(S(=O)(=O)NC(=O)c2cc(C)n(-c3ccccc3)c2C)cc1 24.3%
Cc1ccc(S(=O)(=O)NC(=O)c2cc(C)n(-c3ccc(N(C)C)cc3)c2C)cc1 30.1%
CCOC(=O)c1c(-c2cccc3ccccc23)csc1NC(=O)C1C2CCC(O2)C1C(=O)O (stereo not drawn) 26.3%
CCOC(=O)c1cc(NC(=O)C2C3CCC(O3)C2C(=O)O)cc(C(=O)OCC)c1 (stereo not drawn) -8.46%
CCCOC(=O)c1c(-c2ccc(C)cc2C)csc1NC(=O)C1C2CCC(O2)C1C(=O)O (stereo not drawn) 44.7%
CCOC(=O)c1c(NC(=O)/C=C/C(=O)O)sc(C)c1-c1ccc(F)cc1 9.12%
O=C(O)C1C2CCC(O2)C1C(=O)Nc1ccc(F)cc1 (stereo not drawn) -6.52%
COC(=O)c1c(-c2ccc(C(C)(C)C)cc2)csc1NC(=O)C1C2CCC(O2)C1C(=O)O (stereo not drawn) 35.5%
CC(/C=N/NC(=O)c1ccccn1)=C\c1ccco1 9.53%
Cc1ccc([N+](=O)[O-])cc1-c1ccc(/C=N\n2nnnc2N)o1 14.9%
CSc1ccc(Cl)c(C(=O)OCC(=O)N(C)CCC#N)c1 1.64%
Cc1ccc(C)c(N(C(=O)Cn2nnc3ccccc32)C(C(=O)NCc2ccco2)c2ccncc2)c1 (stereo not drawn) -0.41%
O=C1CCC(=O)N1CN(C(=O)c1ccco1)c1ccccc1 -2.98%
Cc1ccc(SCC(=O)NN2C(=O)c3ccccc3C2=O)cc1 2.07%
O=C(Cc1ccccc1)NN1C(=O)c2ccccc2C1=O 23.7%
CCOc1cc(OCC)cc(C(=O)NC(=S)Nc2cccc(C(F)(F)F)c2)c1 3%
COC(=O)c1[nH]c(C)c(/C(O)=C2\C(=O)C(=O)N(CCN3CCOCC3)C2c2ccc(C)o2)c1C (stereo not drawn) 3.85%
COc1ccc(/C=C/C2=NN(C)C(=O)CC2)cc1 48.2%
O=C(O)CCC(=O)Nc1ccc(N2CCCCC2)c(C(=O)O)c1 10.6%
Cc1ccc(NC(=O)c2cc(NC(=O)c3ccccc3C(=O)O)ccc2N2CCCCC2)cc1 -63%
C/C(=N\NC(N)=S)C1(C)CC2(CC(C)(C)OC2=O)C(=O)O1 (stereo not drawn) -1.04%
Nc1nc(SCC(=O)N2N=C3/C(=C/c4ccco4)CCCC3C2c2ccco2)n[nH]1 (stereo not drawn) 9.23%
O=C(CSc1nccc(=O)[nH]1)N1N=C2/C(=C/c3ccco3)CCCC2C1c1ccco1 (stereo not drawn) 13.7%
COc1c(Cl)cc(-c2noc(C)c2C(=O)NCc2ccc3c(c2)OCO3)cc1Cl 2.83%
Cc1ccnc(NC(=O)C2CCC(CNc3c(N4CCCC4)c(=O)c3=O)CC2)c1 (stereo not drawn) 15.6%
CC(C)Nc1nnc(SC(C)C(=O)Nc2ccc(Cl)cn2)s1 (stereo not drawn) 5.71%
COC(=O)N/N=C/c1ccc(OC(=O)/C=C/c2ccco2)cc1 -6.97%
CCOc1cccc2sc(N(CCN(CC)CC)C(=O)c3cccc([N+](=O)[O-])c3)nc12 3.1%
COc1cc(NS(=O)(=O)c2ccc(NC(C)=O)cc2)nc(OC)n1 -0.66%
O=C(CSC1=NCCS1)Nc1ccc(S(=O)(=O)NC2CCCCC2)cc1 8.51%
O=C(COC(=O)c1n[nH]c2ccccc12)c1cc(F)ccc1F 3.93%
COC(=O)c1cc(NC(C)=O)ccc1N1CCOCC1 8.76%
CC(C)(C)c1ccc(C2C(C#N)=C(N)Oc3n[nH]c(-c4cccnc4)c32)cc1 (stereo not drawn) 3.44%
Cc1ccc(Cn2ccc(NC(=O)c3cc4nc5c(c(C(F)(F)F)n4n3)CCc3ccccc3-5)n2)cc1 13.9%
COc1ccc(NC(=O)C(CC(=O)O)C(C)c2ccccc2)cc1 (stereo not drawn) -2.5%
COc1ccc(NC(=O)C(CC(=O)O)Cc2ccc(C)cc2)cc1 (stereo not drawn) 53%
COc1ccc(CC(CC(=O)O)C(=O)NCc2ccccc2)cc1 (stereo not drawn) -4.42%
COc1ccc(C(CC(=O)Nc2ccc(F)cc2)c2ccccc2)cc1 (stereo not drawn) -0.86%
CCOc1ccc(NC(=O)C(CC(=O)O)Cc2ccccc2)cc1 (stereo not drawn) 1.68%
COc1ccc(NC(=O)C(Cc2ccccc2)n2cccc2)cc1 (stereo not drawn) -2.31%
COc1ccc(OC)c(NC(=O)C(CC(=O)O)Cc2ccc(Cl)cc2)c1 (stereo not drawn) 35.7%
COc1ccc(NC(=O)Cc2ccccc2)cc1 34.6%
CCOC(=O)Nc1ccc2nc3n(c(=O)c2c1)CCCCC3 9.64%
COc1ccc2ccccc2c1CN1CCN(Cc2ccccc2)CC1 7.12%
CN1CCN(c2cc(=O)n(Cc3ccc(F)cc3)c(=O)[nH]2)CC1 -0.83%
COc1ccc(-c2nc(=S)[nH][nH]2)cc1OC -3.54%
O=C(O)CC(Cc1ccc(Cl)cc1)C(=O)Nc1ccc([N+](=O)[O-])cc1 (stereo not drawn) 44.7%
O=C(O)CC(NNC(=O)c1ccccc1)C(=O)Nc1ccc([N+](=O)[O-])cc1 (stereo not drawn) 4.13%
c1ccc(COc2ccc(CNCc3cccs3)cc2)cc1 0.61%
Cc1cc(NC(=O)CSc2nnc(CNc3ccc(F)cc3)n2C2CCCCC2)no1 -6.09%
